# Data published in the supplement of paper PMC9694430.
# Structures can show the parent of a compound that is named as a salt.
# What was measured:
# Assay in all cases: thermal shift delta Tm vs DMSO control; higher = stronger stabilization (binding)
# Conditions in all cases: 12.5 µM; protein concentration 2 µM
# [1] = tested on: LOC_OS01G01410-cb001
# Outline: (§1)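 Rice kinase domain constructs were expressed in E. coli, purified, and tested by differential scanning fluorimetry with compound added in DMSO. Each well of a 96-well plate held 19.5 μl of 2 μM kinase in 100 mM potassium phosphate pH 7.5, 150 mM NaCl, 10% glycerol and 5 × SYPRO Orange, and fluorescence was read from 25°C to 95°C at 0.05°C/s. The melting temperature shift is the mean of triplicates, taken against protein with DMSO alone after Boltzmann fitting.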
# [2] = tested on: LOC_OS01G02750-cb003
# Outline: as §1
# [3] = tested on: LOC_OS01G10900-cb004
# Outline: as §1
# [4] = tested on: LOC_OS01G13800-cb001
# Outline: as §1
# [5] = tested on: LOC_OS01G14860-cb001
# Outline: as §1
# [6] = tested on: LOC_OS01G21960-cb002
# Outline: as §1
# [7] = tested on: LOC_OS01G39600-cb002
# Outline: as §1
# [8] = tested on: LOC_OS01G48390-cb002
# Outline: as §1
# [9] = tested on: LOC_OS01G51400-cb002
# Outline: as §1
# [10] = tested on: T1, LOC_OS01G52050-cb004
# T1 sequence (whole entry): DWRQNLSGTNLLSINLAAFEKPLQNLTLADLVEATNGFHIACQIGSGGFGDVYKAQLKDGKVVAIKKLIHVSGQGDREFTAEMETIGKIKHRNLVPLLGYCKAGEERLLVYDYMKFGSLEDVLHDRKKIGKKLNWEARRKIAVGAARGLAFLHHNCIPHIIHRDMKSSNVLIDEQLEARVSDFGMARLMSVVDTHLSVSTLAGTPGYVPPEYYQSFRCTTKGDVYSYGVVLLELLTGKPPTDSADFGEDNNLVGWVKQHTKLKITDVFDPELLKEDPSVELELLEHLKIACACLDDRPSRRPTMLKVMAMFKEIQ
# Outline: as §1
# [11] = tested on: LOC_OS01G57100-cb003
# Outline: as §1
# [12] = tested on: LOC_OS01G60330-cb001
# Outline: as §1
# [13] = tested on: LOC_OS01G60700-cb002
# Outline: as §1
# [14] = tested on: LOC_OS01G63280-cb003
# Outline: as §1
# [15] = tested on: LOC_OS01G67340-cb003
# Outline: as §1
# [16] = tested on: LOC_OS01G70970-cb002
# Outline: as §1
# [17] = tested on: LOC_OS02G07810-cb001
# Outline: as §1
# [18] = tested on: LOC_OS02G08530-cb003
# Outline: as §1
# [19] = tested on: LOC_OS02G14120-cb001
# Outline: as §1
# [20] = tested on: LOC_OS02G17970-cb001
# Outline: as §1
SMILES,thermal shift delta Tm [1] [°C],thermal shift delta Tm [2] [°C],thermal shift delta Tm [3] [°C],thermal shift delta Tm [4] [°C],thermal shift delta Tm [5] [°C],thermal shift delta Tm [6] [°C],thermal shift delta Tm [7] [°C],thermal shift delta Tm [8] [°C],thermal shift delta Tm [9] [°C],thermal shift delta Tm [10] [°C],thermal shift delta Tm [11] [°C],thermal shift delta Tm [12] [°C],thermal shift delta Tm [13] [°C],thermal shift delta Tm [14] [°C],thermal shift delta Tm [15] [°C],thermal shift delta Tm [16] [°C],thermal shift delta Tm [17] [°C],thermal shift delta Tm [18] [°C],thermal shift delta Tm [19] [°C],thermal shift delta Tm [20] [°C]
COc1cc(Nc2c(C#N)cnc3cc(OCCCN4CCN(C)CC4)c(OC)cc23)c(Cl)cc1Cl [Bosutinib (SKI-606)],0.89,0.44,-0.3,0.52,0.06,-0.08,-0.04,0.05,-0.09,0.17,0.91,1.47,0.95,-0.23,-0.85,0.24,0.38,0.38,0.1,-0.22
Cc1ccccc1-n1c(Cn2nc(-c3cccc(O)c3)c3c(N)ncnc32)nc2cccc(C)c2c1=O,0.31,0.33,0.02,-0.2,-0.04,0.03,-0.15,0.39,0.33,–,1.41,0.24,1.19,0.18,0.86,0.24,1.1,0.86,-1.12,-0.12
CNC(=O)CN1CCC(Oc2cc3c(Nc4cccc(Cl)c4F)ncnc3cc2OC)CC1 [Sapitinib (AZD8931)],0.6,0.72,0.42,-0.22,0.2,0.31,0.43,0.44,-0.05,0.01,0.77,0.15,0.56,0.07,-0.27,-0.1,0.32,0.51,2.09,-0.13
Cn1c(Nc2ccc(C(F)(F)F)cc2)nc2cc(Oc3ccnc(-c4ncc(C(F)(F)F)[nH]4)c3)ccc21,2.71,15.5,2.13,3.67,5.02,4.72,5.68,4.18,–,6.02,4.82,16.6,0.58,24.5,1.4,1.63,3.92,0.26,0.77,2.38
O=C(NC(NC(=S)Nc1ccc(F)c([N+](=O)[O-])c1)C(Cl)(Cl)Cl)C(c1ccccc1)c1ccccc1 (stereo not given),3.6,9.2,2.57,2.31,3.26,3.31,28.9,3.82,1.04,3.03,4.28,8.97,3.48,–,0.17,1.86,3.38,2.71,2.37,3.46
O=c1[nH]nc(Sc2ncc([N+](=O)[O-])s2)n1-c1ccc2c(c1)OCCO2,1.48,–,8.23,1.65,2.21,1.25,–,2.84,-0.65,-3.66,6.97,0,4.73,–,-6.49,-7.96,1.41,1.83,–,3.38
COc1cc2nccc(Oc3ccc(NC(=O)C4(C(=O)Nc5ccc(F)cc5)CC4)cc3)c2cc1OC [Cabozantinib malate (XL184)],0.01,0.45,0.03,0.12,0.34,0.57,0.26,3.62,0.63,0.38,1.34,0.89,1.35,0.47,0.53,0.57,1.09,1.12,0.46,0.98
CS(=O)(=O)CCNCc1ccc(-c2ccc3ncnc(Nc4ccc(OCc5cccc(F)c5)c(Cl)c4)c3c2)o1 [Lapatinib],3.23,7.61,1.97,0.94,1.79,2.25,3.93,1.79,1.92,6.04,3.37,6.75,1.03,–,1.58,1.28,1.88,1.24,0.15,1.82
CN1CCCN(C(=O)c2cccc(-c3ccc(/C=C4/C(=O)Nc5ccc(Cl)cc54)o3)c2)CC1,2.05,1.47,2.9,0.13,4.25,1.58,–,1.96,0.12,0.58,1.45,3.07,1.97,1.12,0.39,1.61,0.97,3.51,3.94,1.03
CC(C)=CC[C@@H](O)C1=CC(=O)c2c(O)ccc(O)c2C1=O [Shikonin],5.01,17.4,9.19,2.82,7.52,1.95,–,5.3,18.6,12.1,–,-0.94,3.41,–,-2.36,-5.42,0.63,-0.15,-4.81,3.84
O=C(O)c1cc(O)c2c(c1)[C@@H]([C@H]1c3cc(C(=O)O)cc(O)c3C(=O)c3c(O[C@@H]4O[C@H](CO)[C@@H](O)[C@H](O)[C@H]4O)cccc31)c1cccc(O[C@@H]3O[C@H](CO)[C@@H](O)[C@H](O)[C@H]3O)c1C2=O [Sennoside B],4.96,27.3,6.66,2.08,4.72,3.52,–,4.78,–,8.22,5.41,–,2.73,19.9,–,1.98,0.69,0.42,0.03,3.25
Nc1nccc(Oc2ccc(NC(=O)c3c[nH]cc(-c4ccc(F)cc4)c3=O)cc2F)c1Cl,1.82,5.03,3.07,0.39,5.69,1.58,–,2.63,0.87,2.83,2.6,1.42,1.09,7.56,2.23,6.22,1.41,2.08,8.06,1.52
O=C(O[C@@H]1Cc2c(O)cc(O)cc2O[C@@H]1c1cc(O)c(O)c(O)c1)c1cc(O)c(O)c(O)c1 [(-)-Epigallocatechin Gallate],0.41,–,-1.77,3.77,3.47,4.17,1.4,1.57,0.81,2.23,13.4,0.66,-5.2,–,1,-0.02,3.56,-2.15,0.07,–
CCCCCCCCc1ccc(CCC(N)(CO)CO)cc1 [Fingolimod (FTY720) HCl],-0.88,0.17,-0.2,-1.96,-1.24,-0.97,–,-0.85,-1.12,-0.88,0.23,0.41,0.6,-1.03,-0.42,-0.82,-1.73,-0.4,-0.78,-0.74
COCC(=O)NC/C=C/c1ccc2ncnc(Nc3ccc(Oc4ccc(C)nc4)c(C)c3)c2c1,1.96,0.21,0.42,0.2,0.11,-0.07,1.61,0.4,0.03,0.35,-0.71,0.77,0.69,-0.33,-0.68,0.44,0.15,0.52,-0.57,-0.14
CO[C@H]1C[C@@H]2CC[C@@H](C)[C@@](O)(O2)C(=O)C(=O)N2CCCC[C@H]2C(=O)O[C@H]([C@H](C)C[C@@H]2CC[C@H](n3cnnn3)[C@H](OC)C2)CC(=O)[C@H](C)/C=C(\C)[C@@H](O)[C@@H](OC)C(=O)[C@H](C)C[C@H](C)/C=C/C=C/C=C/1C [Zotarolimus(ABT-578)],0.49,0.69,0.11,-0.04,0.22,1.09,–,1.07,0.06,1,2.14,2.43,1.29,0.68,0.45,0.71,1.19,0.56,0.48,1.06
CN1CCN(c2ccc(Nc3cc(-c4cccc(-n5ccc6cc(C7CC7)cc(F)c6c5=O)c4CO)cn(C)c3=O)nc2)CC1,0.08,-0.04,0.34,-0.27,0.17,0.86,–,0.24,0.38,0.27,0.99,0.83,1.11,0.24,-0.1,1.04,0.37,1.24,0.2,0.75
Cn1cc(C2=C(c3ccc(Cl)cc3Cl)C(=O)NC2=O)c2ccccc21,4.05,13.7,6.42,1.69,6.48,4.64,18.2,2.99,13.9,14.6,6.65,11.5,4.75,15.7,–,7.16,1.24,3.23,12.5,1.77
O=C(Nc1ccc(-c2ccnc(Nc3ccc(N4CCOCC4)cc3)n2)cc1)C1CCCN1 (stereo not given),-0.35,-0.13,0.59,-0.02,1.14,1.5,–,0.45,0.18,0.51,0.26,0.51,1.22,0.08,-0.06,0.39,0.59,0.66,3.38,0.54
COc1ccc(Oc2cc(NCCC(F)(F)F)c3ncc(-c4ccc(C(=O)NC5CC5)c(C)c4)n3n2)c(F)c1F,0.28,1.7,-0.65,0.15,0.68,-0.46,1.84,0.14,0.75,1.81,-1.23,1.27,-0.2,0.82,1,0.18,1.17,0.66,-0.01,1.28
Cc1cccc(CC(=O)N2CCc3c2ccc(-c2cn(C)c4ncnc(N)c24)c3F)n1,1.17,6.31,2.32,-0.12,0.28,0.3,0.17,-0.13,0.48,1.35,1.41,0.28,1.1,5.6,3.56,0.24,0.39,0.71,1.09,1.12
CC(C)CCN1c2nc(Nc3cc(F)c(O)c(F)c3)ncc2N(C)C(=O)C1C (stereo not given),2.96,1.52,2.63,0.08,3.74,1.92,3.67,1.58,0.67,5.38,1.71,6.27,2.07,7.85,8.73,4.67,1.13,2.78,3.11,1.38
Cn1sc(=O)n(Cc2ccccc2)c1=O,-9.79,-0.38,–,0.24,-0.11,1.01,0.5,0.64,0.21,-0.28,3.29,-0.15,2.66,1.02,-1.31,–,2.24,-1.23,-0.52,1.81
O=S(=O)(NCCNC/C=C/c1ccc(Br)cc1)c1cccc2cnccc12,0.28,0.92,3.17,0.66,0.58,1.16,0.27,1.8,0.23,0.48,1.34,0.45,0.98,0.58,-0.25,0.05,1.39,0.72,0.95,0.98
Cc1ccc(C(=O)Nc2cccc(C(F)(F)F)c2)cc1Nc1nc(-c2cccnc2)nc2c1cnn2C,1.82,7.19,1.25,1.68,1.28,2.07,–,2.62,1.11,2.93,2.35,2.86,1.11,0.24,0.79,0.92,1.8,1.77,0.87,2.02
FC(F)(F)c1ccc(Nc2nc3ccc(Oc4ccnc(-c5ncc(C(F)(F)F)[nH]5)c4)cc3[nH]2)cc1 [Raf265 derivative],2.22,8.8,2.77,3.55,4.58,3.8,6.13,4.75,–,8.78,1.09,1.86,-0.31,–,0.26,1.67,2.01,0.35,0.25,2.16
